Assay results published in PubChem BioAssay (NCI).
About 83,000 compounds went through this panel and 20% of them were active in at least one assay; those are over-represented in the sample as a whole.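 Step 1: grow cells in 96-well plates. Step 2: add test compound at a single concentration. Step 3: incubate 48 h. Step 4: record percent growth.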

Key:
Experiment in all cases: NCI-60 one-dose screen, 48 h (100 = growth as untreated, 0 = no growth, -100 = all killed); active means growth percent below 10; inactive means the rest
[1] = system: NCI-H23 lung; conditions: 10 µM unless noted
[2] = system: 786-0 renal; conditions: 10 µM unless noted
[3] = system: DU-145 prostate; conditions: 10 µM unless noted
[4] = system: MDA-MB-231 breast; conditions: 10 µM unless noted
[5] = system: SF-268 CNS; conditions: 10 µM unless noted
[6] = system: SF-539 CNS; conditions: 10 µM unless noted
[7] = system: M14 melanoma; conditions: 10 µM unless noted
[8] = system: HCT-15 colon; conditions: 10 µM
[9] = system: UACC-62 melanoma; conditions: 10 µM unless noted
[10] = system: LOX IMVI melanoma; conditions: 10 µM unless noted
[11] = system: SK-MEL-28 melanoma; conditions: 10 µM unless noted
[12] = system: ACHN renal; conditions: 10 µM unless noted
[13] = system: OVCAR-5 ovarian; conditions: 10 µM unless noted
[14] = system: OVCAR-3 ovarian; conditions: 10 µM unless noted
[15] = system: NCI/ADR-RES ovarian; conditions: 10 µM unless noted
[16] = system: T-47D breast; conditions: 10 µM unless noted
[17] = system: MDA-MB-435 melanoma; conditions: 10 µM unless noted
[18] = system: SW-620 colon; conditions: 10 µM unless noted
[19] = system: MCF7 breast; conditions: 10 µM unless noted
[20] = system: KM12 colon; conditions: 10 µM unless noted

Measured: growth

CC1(C)N=C(N)N=C(N)N1c1ccc(OCCCCNC(=O)Nc2cccc(S(=O)(=O)F)c2)c(Cl)c1
inactive: [1] 39.8% | [2] 35.8% | [3] 37.1% | [4] 59.6% | [5] 44.4% | [6] 40.1% | [7] 40.4% | [8] 90.3% | [9] 22.8% | [10] 13.7% | [11] 60.3% | [12] 94.9% | [13] 32.5% | [14] 82.3% | [15] 110% | [16] 115% | [17] 20.1% | [18] 27.1% | [19] 15% | [20] 41.7%

CC1CC=CCC12C(=O)NC(=S)NC2=O (centres undefined)
inactive: [1] 113% | [2] 107% | [3] 122% | [4] 117% | [5] 115% | [6] 98.8% | [7] 114% | [8] 103% | [9] 105% | [10] 106% | [11] 101% | [12] 106% | [13] 103% | [14] 118% | [15] 113% | [16] 98.2% | [17] 106% | [18] 104% | [19] 105% | [20] 116%

CC(=O)Nc1ccc(C=C2C(=O)NC(=O)NC2=O)cc1
inactive: [1] 101% | [2] 96.3% | [3] 124% | [4] 104% | [5] 111% | [6] 105% | [7] 106% | [8] 103% | [9] 99.1% | [10] 96.8% | [11] 106% | [12] 109% | [13] 107% | [14] 125% | [15] 108% | [16] 106% | [17] 101% | [19] 94% | [20] 112%
